Reference: PubChem BioAssay (Tox21)
“And” between values parts separate entries of the source, which are not always exact repeats. Identical values can stand only once. Inconclusive results are not listed. The source made the active and inactive calls. Unless noted, the call rests on the fitted dose curve; in most records, active means well fitted curve in the direction sought with a large enough effect in the repeat runs; inconclusive means weak or mixed curves; inactive means no such curve, though single readings can be large; an effect the other way counts as inactive or inconclusive.

How the values were obtained:
[1] = target: Acetylcholinesterase (Homo sapiens) (UniProt P22303); test: Acetylcholinesterase (AChE) small molecule antagonists: enzyme-based qHTS assay (AID 1347397; calls by dose curve; further: nearly all actives have a fitted effect of over 55% in size; further: potency means the concentration at half of the fitted maximal effect); details: Potency: AChE enzyme activity inhibition; outcome: AChE enzyme activity inhibition
Method in brief: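 Colorimetric DTNB read-out of thiocholine released from acetylthiocholine by recombinant human AChE (50 mU/mL as dispensed). Compounds were preincubated 30 min at RT before substrate/DTNB addition, with a 10 min RT reaction.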

[2] = target: Acetylcholinesterase (Homo sapiens) (UniProt P22303); test: Acetylcholinesterase (AChE) small molecule antagonists: fluorescence cell-based qHTS assay (AID 1347398; calls by dose curve; further: nearly all actives have a fitted effect of over 50% in size; further: potency means the concentration at half of the fitted maximal effect); details: Potency: AChE activity; outcome: AChE activity
Method in brief: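 SH-SY5Y, 2,000 cells/well, attached overnight; cmpd 30 min 37 C; acetylthiocholine/Thiolite Green cocktail 40 min RT; fluorescence Ex/Em 490/520 nm.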

[3] = target: Acetylcholinesterase (Homo sapiens) (UniProt P22303); test: Acetylcholinesterase (AChE) small molecule antagonists: enzyme-based qHTS assay with human liver microsomes (AID 1347399; calls by dose curve; further: nearly all actives have a fitted effect of over 60% in size; further: potency means the concentration at half of the fitted maximal effect); details: Potency: qHTS inhibition; outcome: qHTS inhibition
Method in brief: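 Recombinant human AChE (50 mU/mL in the enzyme mix) and human liver microsomes (0.25 mg/mL final) were preincubated with compound and NADPH (0.25 mg/mL final) for 30 min at 37 C. Acetylthiocholine/DTNB was then added; thiocholine was read colorimetrically after 10 min at room temperature.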

[4] = target: Cytochrome P450 2D6 (Homo sapiens) (UniProt P10635); test: Cytochrome P450 Family 2 Subfamily D Member 6 (CYP2D6) small molecule antagonists: luciferase reporter qHTS assay (AID 1671196); further: nearly all actives have a fitted effect of over 50% in size; further: potency means the concentration at half of the fitted maximal effect; on activity change, negative = inhibition: series mostly up to about 120 µM
Method in brief: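 Test chemicals meet CYP2D6 plus proluciferin substrate (10 min, RT); NADPH regenerating solution then drives turnover for 1 h. Detection reagent halts the reaction; luminescence measured after 20 min.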

[5] = target: Cytochrome P450 2C19 (Homo sapiens) (UniProt P33261); test: Cytochrome P450 Family 2 Subfamily C Member 19 (CYP2C19) small molecule antagonists: luciferase reporter qHTS assay (AID 1671197); further: nearly all actives have a fitted effect of over 65% in size; further: potency means the concentration at half of the fitted maximal effect; on activity change, negative = inhibition: series mostly up to about 120 µM
Method in brief: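 First, compounds are pinned into enzyme-substrate mix and held 10 min at room temperature. Second, NADPH regeneration solution is added and plates incubate 1 h at 37C. Third, detection reagent is added and luminescence read after 20 min.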

[6] = target: Cytochrome P450 2C9 (Homo sapiens) (UniProt P11712); test: Cytochrome P450 Family 2 Subfamily C Member 9 (CYP2C9) small molecule antagonists: luciferase reporter qHTS assay (AID 1671198); further: nearly all actives have a fitted effect of over 50% in size; further: potency means the concentration at half of the fitted maximal effect; on activity change, negative = inhibition: series mostly up to about 120 µM
Method in brief: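 P450-Glo proluciferin substrate with CYP2C9 enzyme; 10 min RT preincubation, then NADPH regeneration 1 h at 37C; luciferin detection reagent 20 min RT, luminescence in relative luminescence units.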

[7] = target: Voltage-gated inwardly rectifying potassium channel KCNH2 (Homo sapiens) (UniProt Q12809); test: Human Ether-a-go-go-Related Gene (hERG) channel small molecule antagonists: fluorescence cell-based qHTS assay (AID 1671200); further: nearly all actives have a fitted effect of over 50% in size; further: potency means the concentration at half of the fitted maximal effect;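 on activity change, negative = inhibition: hERG-expressing U2OS cells given a thallium stimulus after FluxOR II dye loading; series mostly up to about 77 µM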
Method in brief: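 Thallium served as the potassium surrogate; its influx into dye-loaded U2OS cells carrying the channel was measured by fluorescence over 2 min.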

[8] = target: Cytochrome P450 3A4 (Homo sapiens) (UniProt P08684); test: Cytochrome P450 Family 3 Subfamily A Member 4 (CYP3A4) small molecule antagonists: luciferase reporter qHTS assay (AID 1671201)
Method in brief: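 Relative luminescence units after 20 min with luciferin detection reagent served as read-out. Beforehand, CYP3A4 turned over a proluciferin substrate for 1 h at room temperature with NADPH regeneration, following 10 min compound preincubation.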

[9] = target: Cytochrome P450 1A2 (Homo sapiens) (UniProt P05177); test: Cytochrome P450 Family 1 Subfamily A Member 2 (CYP1A2) small molecule antagonists: luciferase reporter qHTS assay (AID 1671199); further: nearly all actives have a fitted effect of over 50% in size; further: potency means the concentration at half of the fitted maximal effect; on activity change, negative = inhibition: series mostly up to about 120 µM
Method in brief: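 Steps: enzyme-substrate mix dispensed; test compounds and furafylline control pinned in; 10 min room temperature; NADPH regeneration solution added, 1 h; reaction stopped with luciferin detection reagent; luminescence read after 20 min.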
On the % scale 0 is the no-effect control and ±100 the full control effect.

Chain of Cytochrome P450 3A4 (Homo sapiens) (P08684 whole entry, looked up): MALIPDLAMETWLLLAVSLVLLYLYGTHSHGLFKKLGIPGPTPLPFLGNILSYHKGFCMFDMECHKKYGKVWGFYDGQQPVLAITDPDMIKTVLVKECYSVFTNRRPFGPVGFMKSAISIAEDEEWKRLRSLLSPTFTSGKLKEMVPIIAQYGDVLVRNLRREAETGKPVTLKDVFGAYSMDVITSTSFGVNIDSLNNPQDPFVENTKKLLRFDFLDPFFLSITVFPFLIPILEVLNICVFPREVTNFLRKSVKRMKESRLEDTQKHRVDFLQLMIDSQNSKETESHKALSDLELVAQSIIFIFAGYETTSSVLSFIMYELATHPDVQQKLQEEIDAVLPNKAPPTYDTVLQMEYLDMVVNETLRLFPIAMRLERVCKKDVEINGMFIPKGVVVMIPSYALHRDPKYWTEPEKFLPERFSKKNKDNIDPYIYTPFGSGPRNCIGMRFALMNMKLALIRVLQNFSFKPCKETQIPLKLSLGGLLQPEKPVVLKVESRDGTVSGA
Chain of Cytochrome P450 2C9 (Homo sapiens) (P11712 whole entry, looked up): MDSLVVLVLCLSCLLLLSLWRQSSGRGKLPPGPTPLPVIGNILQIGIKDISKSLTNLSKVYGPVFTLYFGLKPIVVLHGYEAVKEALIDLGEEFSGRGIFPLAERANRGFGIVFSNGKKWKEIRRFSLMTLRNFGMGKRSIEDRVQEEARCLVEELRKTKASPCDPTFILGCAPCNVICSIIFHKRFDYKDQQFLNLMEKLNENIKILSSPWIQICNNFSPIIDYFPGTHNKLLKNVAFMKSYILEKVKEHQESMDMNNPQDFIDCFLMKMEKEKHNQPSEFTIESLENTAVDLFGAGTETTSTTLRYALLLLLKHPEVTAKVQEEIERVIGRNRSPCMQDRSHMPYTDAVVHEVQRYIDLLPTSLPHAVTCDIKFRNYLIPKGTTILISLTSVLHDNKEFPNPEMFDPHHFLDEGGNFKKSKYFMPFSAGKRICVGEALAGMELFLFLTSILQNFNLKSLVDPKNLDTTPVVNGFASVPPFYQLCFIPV
Chain of Voltage-gated inwardly rectifying potassium channel KCNH2 (Homo sapiens) (Q12809 whole entry, looked up): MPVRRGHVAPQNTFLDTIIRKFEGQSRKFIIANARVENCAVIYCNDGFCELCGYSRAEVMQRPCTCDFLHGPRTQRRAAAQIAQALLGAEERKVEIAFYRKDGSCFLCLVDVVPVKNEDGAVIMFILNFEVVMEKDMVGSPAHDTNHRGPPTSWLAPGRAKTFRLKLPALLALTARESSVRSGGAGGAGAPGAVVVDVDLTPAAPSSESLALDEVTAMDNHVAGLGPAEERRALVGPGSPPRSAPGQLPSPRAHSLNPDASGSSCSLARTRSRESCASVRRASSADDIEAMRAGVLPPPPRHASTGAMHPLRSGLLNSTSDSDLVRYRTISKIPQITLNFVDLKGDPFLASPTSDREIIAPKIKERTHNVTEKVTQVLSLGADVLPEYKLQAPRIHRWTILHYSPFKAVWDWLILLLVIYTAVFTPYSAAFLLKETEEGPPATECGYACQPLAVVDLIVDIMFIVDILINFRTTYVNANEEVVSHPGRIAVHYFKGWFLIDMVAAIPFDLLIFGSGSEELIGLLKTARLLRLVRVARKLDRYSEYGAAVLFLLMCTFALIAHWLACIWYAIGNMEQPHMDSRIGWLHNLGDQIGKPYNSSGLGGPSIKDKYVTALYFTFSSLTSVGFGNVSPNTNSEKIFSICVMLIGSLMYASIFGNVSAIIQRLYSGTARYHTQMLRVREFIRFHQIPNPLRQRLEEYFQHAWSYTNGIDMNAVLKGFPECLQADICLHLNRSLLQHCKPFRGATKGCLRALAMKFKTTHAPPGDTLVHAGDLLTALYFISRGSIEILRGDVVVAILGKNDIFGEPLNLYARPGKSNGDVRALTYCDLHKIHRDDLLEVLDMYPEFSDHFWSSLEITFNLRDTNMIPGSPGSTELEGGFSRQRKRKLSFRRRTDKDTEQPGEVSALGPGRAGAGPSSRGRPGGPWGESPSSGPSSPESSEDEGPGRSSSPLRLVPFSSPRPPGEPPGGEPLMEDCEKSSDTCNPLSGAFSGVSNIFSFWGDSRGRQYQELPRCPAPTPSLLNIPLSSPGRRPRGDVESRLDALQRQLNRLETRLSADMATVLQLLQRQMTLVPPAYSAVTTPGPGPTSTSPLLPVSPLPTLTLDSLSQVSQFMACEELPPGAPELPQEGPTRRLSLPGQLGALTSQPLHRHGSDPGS
Chain of Acetylcholinesterase (Homo sapiens) (P22303 whole entry, looked up): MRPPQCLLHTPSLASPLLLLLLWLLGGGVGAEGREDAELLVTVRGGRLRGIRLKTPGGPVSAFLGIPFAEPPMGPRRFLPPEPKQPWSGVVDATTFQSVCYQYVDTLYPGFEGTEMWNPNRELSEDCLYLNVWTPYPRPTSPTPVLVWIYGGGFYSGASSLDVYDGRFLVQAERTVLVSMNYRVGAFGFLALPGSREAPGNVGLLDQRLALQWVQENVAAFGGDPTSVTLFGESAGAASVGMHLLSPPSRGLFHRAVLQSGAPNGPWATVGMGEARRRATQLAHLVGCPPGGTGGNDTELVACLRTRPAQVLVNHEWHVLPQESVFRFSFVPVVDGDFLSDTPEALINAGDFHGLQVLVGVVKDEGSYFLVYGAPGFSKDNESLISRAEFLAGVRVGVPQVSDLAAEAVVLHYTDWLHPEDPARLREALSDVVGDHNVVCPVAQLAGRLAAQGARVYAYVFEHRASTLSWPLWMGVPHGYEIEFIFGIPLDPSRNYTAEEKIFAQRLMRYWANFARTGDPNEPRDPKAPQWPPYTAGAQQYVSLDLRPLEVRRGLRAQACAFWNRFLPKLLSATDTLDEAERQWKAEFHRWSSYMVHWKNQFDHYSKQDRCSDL
Chain of Cytochrome P450 2C19 (Homo sapiens) (P33261 whole entry, looked up): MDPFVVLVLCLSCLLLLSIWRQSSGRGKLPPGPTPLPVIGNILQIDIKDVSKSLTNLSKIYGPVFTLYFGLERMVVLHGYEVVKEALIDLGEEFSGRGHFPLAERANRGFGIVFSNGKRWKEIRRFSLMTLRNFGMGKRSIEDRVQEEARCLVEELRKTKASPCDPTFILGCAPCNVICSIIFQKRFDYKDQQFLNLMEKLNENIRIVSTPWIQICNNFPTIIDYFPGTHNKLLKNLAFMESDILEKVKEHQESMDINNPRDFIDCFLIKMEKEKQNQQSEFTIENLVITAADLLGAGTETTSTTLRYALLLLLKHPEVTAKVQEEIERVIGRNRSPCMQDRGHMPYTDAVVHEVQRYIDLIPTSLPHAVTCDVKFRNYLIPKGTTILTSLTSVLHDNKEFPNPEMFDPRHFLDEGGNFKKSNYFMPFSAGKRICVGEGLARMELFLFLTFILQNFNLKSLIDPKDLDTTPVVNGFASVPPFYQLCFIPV
Chain of Cytochrome P450 1A2 (Homo sapiens) (P05177 whole entry, looked up): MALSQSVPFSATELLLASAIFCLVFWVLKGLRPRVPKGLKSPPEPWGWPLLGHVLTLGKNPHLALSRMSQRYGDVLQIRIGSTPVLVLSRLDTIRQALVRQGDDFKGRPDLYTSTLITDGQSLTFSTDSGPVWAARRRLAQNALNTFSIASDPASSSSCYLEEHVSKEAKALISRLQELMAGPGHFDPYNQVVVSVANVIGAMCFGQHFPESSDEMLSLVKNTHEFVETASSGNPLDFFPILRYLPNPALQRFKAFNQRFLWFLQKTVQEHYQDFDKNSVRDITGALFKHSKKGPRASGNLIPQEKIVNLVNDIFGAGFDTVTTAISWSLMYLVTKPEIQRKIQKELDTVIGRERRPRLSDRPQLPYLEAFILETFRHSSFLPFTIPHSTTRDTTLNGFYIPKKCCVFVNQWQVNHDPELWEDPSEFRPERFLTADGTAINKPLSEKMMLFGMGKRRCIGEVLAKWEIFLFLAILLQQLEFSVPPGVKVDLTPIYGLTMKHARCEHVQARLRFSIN
Chain of Cytochrome P450 2D6 (Homo sapiens) (P10635 whole entry, looked up): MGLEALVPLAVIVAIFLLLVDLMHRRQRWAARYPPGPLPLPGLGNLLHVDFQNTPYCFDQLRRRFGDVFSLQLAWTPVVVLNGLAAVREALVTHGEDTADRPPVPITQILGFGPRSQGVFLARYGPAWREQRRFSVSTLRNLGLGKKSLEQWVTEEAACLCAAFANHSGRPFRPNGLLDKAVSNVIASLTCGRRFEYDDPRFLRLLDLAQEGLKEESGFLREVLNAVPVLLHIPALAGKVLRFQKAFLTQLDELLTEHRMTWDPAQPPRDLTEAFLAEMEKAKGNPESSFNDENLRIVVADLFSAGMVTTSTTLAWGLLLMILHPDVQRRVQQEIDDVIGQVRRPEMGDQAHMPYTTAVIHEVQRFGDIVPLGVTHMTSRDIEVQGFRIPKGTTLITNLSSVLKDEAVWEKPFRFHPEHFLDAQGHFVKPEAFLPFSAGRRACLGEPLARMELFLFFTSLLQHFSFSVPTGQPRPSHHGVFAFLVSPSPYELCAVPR

CC(Oc1cc(Cl)c(Cl)cc1Cl)C(=O)O (configuration not stated)
active: Potency [6] 31.8 µM
inactive: Potency [1] | Potency [2] | Potency [3] | Potency [4] | Potency [5] | Potency [7] | Potency [8]

CN(C)c1ccc(N=O)cc1
active: Potency [4] 17.9 µM and 25.2 µM | Potency [5] 5.66 µM and 8.94 µM | Potency [6] 35.7 µM and 39.9 µM | Potency [9] 35.7 µM and 39.9 µM
inactive: Potency [1] | Potency [2] | Potency [3] | Potency [7]

CCC1(C2=NCCN2)Cc2ccccc2O1 (configuration not stated)
inactive: Potency [1] | Potency [2] | Potency [3] | Potency [5] | Potency [6] | Potency [9] | Potency [7] | Potency [8]
active: Potency [4] 15.5 µM

C[Si](Cn1cncn1)(c1ccc(F)cc1)c1ccc(F)cc1
active: Potency [4] 26 µM and 31.7 µM | Potency [5] 58.3 nM and 39.9 nM | Potency [6] 1.84 µM and 2 µM | Potency [9] 32.8 µM and 20 µM | Potency [7] 45.1 µM
inactive: Potency [1] | Potency [2] | Potency [3]

OCCCl
inactive: Potency [1] | Potency [2] | Potency [3] | Potency [4] | Potency [5] | Potency [6] | Potency [9] | Potency [7] | Potency [8]

O=CC=O
inactive: Potency [1] | Potency [2] | Potency [3] | Potency [4] | Potency [5] | Potency [6] | Potency [9] | Potency [7] | Potency [8]

CCCCCCCCP(=O)(O)O
inactive: Potency [1] | Potency [2] | Potency [3] | Potency [4] | Potency [5] | Potency [6] | Potency [7] | Potency [8]

C=CCc1ccc(OC(=O)Cc2ccccc2)c(OC)c1
active: Potency [4] 35.6 µM | Potency [5] 22.4 µM | Potency [6] 12.6 µM | Potency [9] 35.6 µM
inactive: Potency [1] | Potency [2] | Potency [3] | Potency [7]

CC1(C)CC(=O)CC(C)(C)N1[O]
inactive: Potency [1] | Potency [2] | Potency [3] | Potency [4] | Potency [5] | Potency [6] | Potency [9] | Potency [7] | Potency [8]

C=CC(=O)OCC
inactive: Potency [1] | Potency [2] | Potency [3] | Potency [4] | Potency [5] | Potency [6] | Potency [9] | Potency [7] | Potency [8]

CC(Cc1ccccc1)NCc1ccccc1Cl (configuration not stated)
active: Potency [4] 0.174 µM | Potency [5] 1.38 µM | Potency [9] 15.5 µM
inactive: Potency [1] | Potency [2] | Potency [3] | Potency [6] | Potency [7]

O=C(O)COc1cc(Cl)c(Cl)cc1Cl
inactive: Potency [1] | Potency [2] | Potency [3] | Potency [4] | Potency [5] | Potency [9] | Potency [7]
active: Potency [6] 63.4 µM and 39.9 µM

Nc1c(Br)cc(Br)c2c1C(=O)c1ccccc1C2=O
inactive: activity change, negative = inhibition [1] 0.0969% [at 23.6 µM] | activity change, negative = inhibition [2] 2.58% [at 23.8 µM] | activity change, negative = inhibition [3] 0.243% [at 23.6 µM] | activity change, negative = inhibition [4] 0.314% [at 23.6 µM] | activity change, negative = inhibition [5] -3.63% [at 23.6 µM] | activity change, negative = inhibition [6] -2.78% [at 23.6 µM] | activity change, negative = inhibition [7] -6.02% [at 15.8 µM] | activity change, negative = inhibition [8] 1.74% [at 23.6 µM]
active: Potency [9] 0.168 µM

C[C@H]1[C@@H]2Cc3ccc(O)cc3[C@@]1(C)CCN2C
active: Potency [1] 33.9 µM | Potency [2] 2.14 µM | Potency [3] 191 µM | Potency [4] 33.9 µM | Potency [5] 53.8 µM
inactive: Potency [6] | Potency [9] | Potency [7] | Potency [8]

N#CC(C#N)=Cc1ccc(O)c(O)c1
active: Potency [6] 17.4 µM
inactive: Potency [1] | Potency [2] | Potency [3] | Potency [4] | Potency [5] | Potency [7] | Potency [8]

COC1CC(=C(c2cccs2)c2cccs2)C[N+](C)(C)C1 (configuration not stated)
active: Potency [4] 0.309 µM
inactive: Potency [1] | Potency [2] | Potency [3] | Potency [5] | Potency [6] | Potency [9] | Potency [8]

COc1cc(CC(C)N)c(OC)cc1Br (configuration not stated)
inactive: Potency [1] | Potency [2] | Potency [3] | Potency [5] | Potency [6] | Potency [7]
active: Potency [4] 26 µM | Potency [9] 5.2 µM

Cc1ccc2c(C)cccc2c1
inactive: Potency [1] | Potency [2] | Potency [3] | Potency [4] | Potency [5] | Potency [6] | Potency [9] | Potency [7] | Potency [8]

C=CC(=O)NC(C)(C)CC(C)=O
inactive: Potency [1] | Potency [2] | Potency [3] | Potency [5] | Potency [6] | Potency [9] | Potency [7] | Potency [8]
active: Potency [4] 35.6 µM

CCC1CCC(=O)O1 (configuration not stated)
active: Potency [5] 45.2 µM
inactive: Potency [1] | Potency [2] | Potency [3] | Potency [4] | Potency [6] | Potency [7] | Potency [8]

C=CCN1C[C@H](C)N([C@H](c2ccc(C(=O)N(CC)CC)cc2)c2cccc(OC)c2)C[C@H]1C
active: Potency [4] 3.09 µM | Potency [7] 3.01 µM
inactive: Potency [1] | Potency [2] | Potency [3] | Potency [5] | Potency [6] | Potency [9]
